# According to PubChem BioAssay (EPA / NIEHS):
# Several values for one entry are separate records, joined by “and”; a condition that tells them apart may be missing. Equal entries are not always repeated. Records with an inconclusive call do not appear. Some structures have more than one record in an assay (separate samples or runs), and their calls can disagree. Activity calls are given as the source filed them. Rule for the calls, unless noted: active = hit-call score of the fitted dose curve at least 0.9, where 1 is the maximum; inconclusive = response in the unintended direction; inactive = score below 0.9.
# Legend:
# [1] = target: human Peroxisome Proliferator-activated Receptor alpha (PPARa), PPARA (gene 5465) (UniProt Q07869); assay: ATG_PPARa_TRANS: Attagene TRANS-FACTORIAL HepG2 Assay for human Peroxisome Proliferator-activated Receptor alpha (PPARa) (AID 2283001);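 for AC50: potency for gain of reporter signal over DMSO so agonist or activator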
# In short: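 Exposure: 24 h, transiently transfected HepG2 cells. Endpoint: GAL4-UAS reporter mRNA, RT-PCR with capillary electrophoresis fluorescence. Baseline: DMSO; increases fitted.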
# [2] = target: human Peroxisome Proliferator-activated Receptor delta (PPARd), PPARD (gene 5467) (UniProt Q03181); assay: ATG_PPARd_TRANS: Attagene TRANS-FACTORIAL HepG2 Assay for human Peroxisome Proliferator-activated Receptor delta (PPARd) (AID 2283002)
# In short: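 Measured quantity: GAL4-UAS reporter transcript induction in HepG2 after 24 h chemical dosing, with NR-Gal4 chimeras supplied by transient transfection. Detection by RT-PCR and capillary electrophoresis; upward fit against DMSO.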
# [3] = read-out: Intercellular Adhesion Molecule 1 (ICAM1), ICAM1 (gene 3383); assay: BSK_3C_ICAM1: BioMAP Diversity Plus: 3C Assay for Intercellular Adhesion Molecule 1 (ICAM1) Biomarker Activity (AID 2283003; active = hit-call score of the fitted dose curve at least 0.9, where 1 is the maximum; inactive = score below 0.9); details: primary human endothelial cells (HUVEC); actives raise or lower the signal
# In short: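 ELISA read-out of ICAM-1; HUVEC (primary human), 3C system, 24 h post-dosing; bidirectional fit vs DMSO baseline.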
# [4] = BSK_3C_Proliferation: Cell Proliferation Assessment in the BioMAP Diversity Plus: 3C Assay (AID 2283006; active = hit-call score of the fitted dose curve at least 0.9, where 1 is the maximum; inactive = score below 0.9;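 for AC50: potency may reflect either rise or fall in cell number versus DMSO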); details: primary human endothelial cells (HUVEC)
# In short: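 HUVEC, sub-confluent; 48 h chemical exposure; 10% TCA fix, 0.1% SRB stain, A560 total protein. Gain or loss of signal fitted both directions vs DMSO control.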
# [5] = target: Peroxisome proliferator-activated receptor gamma (Homo sapiens) (UniProt P37231); assay: ATG_PPARg_TRANS: Attagene TRANS-FACTORIAL HepG2 Assay for human Peroxisome Proliferator-activated Receptor-gamma (PPARg) (AID 2283007)
# In short: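 After 24 h of chemical exposure, transfected HepG2 cells carrying PPARγ-Gal4 chimera reporter constructs are lysed for RNA. Reporter transcripts are measured by RT-PCR and capillary electrophoresis with fluorescent labelling, and gain of signal is fitted versus DMSO.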
# [6] = target: Nuclear receptor subfamily 1 group I member 2 (Homo sapiens) (UniProt O75469); assay: ATG_PXR_TRANS: Attagene TRANS-FACTORIAL HepG2 Assay for human Pregnane X Receptor (PXR) (AID 2283008)
# In short: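 HepG2 transfected (FuGene 6) with GAL4-UAS reporter units + PXR-Gal4 chimera; dosed 24 h. Total RNA → oligo(dT) RT → PCR → 6-FAM primer extension → HpaI cut → CE. Gain-of-signal vs DMSO.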
# [7] = target: human RAR-related Orphan Receptor beta (RORb), RORB (gene 6096) (UniProt Q92753); assay: ATG_RORb_TRANS: Attagene TRANS-FACTORIAL HepG2 Assay for human RAR-related Orphan Receptor beta (RORb) (AID 2283010)
# In short: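 HepG2, transient MRTU transfection (GAL4-UAS reporters, exogenous NR-Gal4 chimeras); 24 h compound exposure; total RNA → RT-PCR → 6-FAM primer extension → HpaI digest → CE fluorescence. Positive direction vs DMSO baseline.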
# [8] = target: human Retinoic Acid Receptor beta (RARb), RARB (gene 5915) (UniProt P10826); assay: ATG_RARb_TRANS: Attagene TRANS-FACTORIAL HepG2 Assay for human Retinoic Acid Receptor beta (AID 2283004)
# In short: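 HepG2 cells transiently transfected with multiplexed GAL4-UAS reporter units expressing chimeric NR–Gal4 fusions; 24 h compound exposure. Reporter mRNA quantified by RT-PCR, 6-FAM labelling, HpaI digestion and capillary electrophoresis; gain-of-signal fitted against DMSO baseline.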
# [9] = target: Retinoic acid receptor alpha (Homo sapiens) (UniProt P10276); assay: ATG_RARa_TRANS: Attagene TRANS-FACTORIAL HepG2 Assay for human Retinoic Acid Receptor alpha (RARa) (AID 2283005)
# In short: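 HepG2 cells transiently transfected with multiple reporter units expressing chimeric RARα-GAL4 fusion, with GAL4-UAS-driven reporters. After 24 h compound exposure, reporter mRNA induction quantified by RT-PCR and capillary electrophoresis with fluorescent labeling; gain-of-signal fitted relative to DMSO control.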
# [10] = target: human Retinoic Acid Receptor gamma (RARg), RARG (gene 5916) (UniProt P13631); assay: ATG_RARg_TRANS: Attagene TRANS-FACTORIAL HepG2 Assay for human Retinoic Acid Receptor gamma (RARg) (AID 2283009)
# In short: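 Readout: reporter transcript levels via RT-PCR, 6-FAM primer-extension labelling, HpaI digestion and capillary electrophoresis. Cells: HepG2 carrying transfected RARg-GAL4 chimera plus UAS reporter set. Dosing 24 h; DMSO negative control.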
# human Retinoic Acid Receptor beta (RARb), RARB (gene 5915), sequence (P10826 whole entry, looked up, the tested form may be a part): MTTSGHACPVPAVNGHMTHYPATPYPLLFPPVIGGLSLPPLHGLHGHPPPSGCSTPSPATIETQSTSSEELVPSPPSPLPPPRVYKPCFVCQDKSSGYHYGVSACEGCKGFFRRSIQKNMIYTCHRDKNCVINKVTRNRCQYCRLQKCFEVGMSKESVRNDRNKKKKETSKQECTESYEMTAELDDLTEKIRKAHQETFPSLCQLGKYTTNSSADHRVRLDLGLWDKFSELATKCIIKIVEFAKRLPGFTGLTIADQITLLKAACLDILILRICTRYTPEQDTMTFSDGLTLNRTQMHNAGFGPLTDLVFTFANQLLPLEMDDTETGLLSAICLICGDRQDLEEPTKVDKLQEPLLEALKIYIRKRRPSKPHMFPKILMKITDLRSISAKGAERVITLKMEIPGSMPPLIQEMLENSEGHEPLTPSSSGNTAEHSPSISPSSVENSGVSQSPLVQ
# human Peroxisome Proliferator-activated Receptor alpha (PPARa), PPARA (gene 5465), sequence (Q07869 whole entry, looked up, the tested form may be a part): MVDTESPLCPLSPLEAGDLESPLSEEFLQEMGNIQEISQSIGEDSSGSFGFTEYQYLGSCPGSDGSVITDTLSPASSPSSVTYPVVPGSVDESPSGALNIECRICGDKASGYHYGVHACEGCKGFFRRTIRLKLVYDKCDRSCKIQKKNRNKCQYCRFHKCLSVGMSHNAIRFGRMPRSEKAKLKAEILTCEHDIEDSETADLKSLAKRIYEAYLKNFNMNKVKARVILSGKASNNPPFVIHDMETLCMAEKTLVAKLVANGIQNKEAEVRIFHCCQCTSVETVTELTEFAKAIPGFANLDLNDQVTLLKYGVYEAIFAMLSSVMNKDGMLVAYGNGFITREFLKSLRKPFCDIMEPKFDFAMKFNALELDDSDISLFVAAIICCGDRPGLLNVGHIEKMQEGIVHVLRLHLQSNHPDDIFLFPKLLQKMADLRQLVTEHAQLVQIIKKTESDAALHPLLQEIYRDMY
# human Peroxisome Proliferator-activated Receptor delta (PPARd), PPARD (gene 5467), sequence (Q03181 whole entry, looked up, the tested form may be a part): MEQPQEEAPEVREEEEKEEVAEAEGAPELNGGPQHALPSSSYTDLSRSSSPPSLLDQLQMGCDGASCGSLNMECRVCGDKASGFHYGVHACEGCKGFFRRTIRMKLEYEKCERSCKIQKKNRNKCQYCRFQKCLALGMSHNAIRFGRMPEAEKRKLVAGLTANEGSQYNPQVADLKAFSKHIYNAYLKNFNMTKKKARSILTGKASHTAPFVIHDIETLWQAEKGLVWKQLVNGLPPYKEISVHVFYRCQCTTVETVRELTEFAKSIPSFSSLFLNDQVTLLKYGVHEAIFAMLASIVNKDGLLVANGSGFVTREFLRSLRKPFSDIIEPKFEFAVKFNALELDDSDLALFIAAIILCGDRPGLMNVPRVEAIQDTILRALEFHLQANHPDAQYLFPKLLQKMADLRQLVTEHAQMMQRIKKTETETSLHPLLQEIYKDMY
# Retinoic acid receptor alpha (Homo sapiens), sequence (P10276 whole entry, looked up, the tested form may be a part): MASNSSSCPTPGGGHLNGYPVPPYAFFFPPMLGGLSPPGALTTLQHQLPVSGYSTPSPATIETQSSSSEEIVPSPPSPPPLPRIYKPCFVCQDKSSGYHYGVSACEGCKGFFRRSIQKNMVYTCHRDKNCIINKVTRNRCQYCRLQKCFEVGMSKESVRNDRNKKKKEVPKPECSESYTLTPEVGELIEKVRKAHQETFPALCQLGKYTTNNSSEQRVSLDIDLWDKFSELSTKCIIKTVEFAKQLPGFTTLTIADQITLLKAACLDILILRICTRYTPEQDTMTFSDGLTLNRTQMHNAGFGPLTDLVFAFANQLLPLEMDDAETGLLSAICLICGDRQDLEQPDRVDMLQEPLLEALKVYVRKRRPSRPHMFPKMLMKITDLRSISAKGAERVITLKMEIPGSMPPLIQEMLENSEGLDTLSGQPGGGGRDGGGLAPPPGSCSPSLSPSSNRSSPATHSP
# Nuclear receptor subfamily 1 group I member 2 (Homo sapiens), sequence (O75469 whole entry, looked up, the tested form may be a part): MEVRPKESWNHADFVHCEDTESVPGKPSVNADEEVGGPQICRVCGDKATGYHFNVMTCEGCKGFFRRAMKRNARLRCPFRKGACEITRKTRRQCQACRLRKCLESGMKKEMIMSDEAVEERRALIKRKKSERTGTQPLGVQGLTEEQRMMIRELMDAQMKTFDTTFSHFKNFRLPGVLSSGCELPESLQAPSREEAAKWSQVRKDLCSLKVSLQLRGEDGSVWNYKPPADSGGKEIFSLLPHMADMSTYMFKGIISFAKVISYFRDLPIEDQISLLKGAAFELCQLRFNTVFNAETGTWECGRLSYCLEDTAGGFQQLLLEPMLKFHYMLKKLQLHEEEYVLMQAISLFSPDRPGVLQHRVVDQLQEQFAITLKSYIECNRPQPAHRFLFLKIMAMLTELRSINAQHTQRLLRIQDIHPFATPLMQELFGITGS
# human RAR-related Orphan Receptor beta (RORb), RORB (gene 6096), sequence (Q92753 whole entry, looked up, the tested form may be a part): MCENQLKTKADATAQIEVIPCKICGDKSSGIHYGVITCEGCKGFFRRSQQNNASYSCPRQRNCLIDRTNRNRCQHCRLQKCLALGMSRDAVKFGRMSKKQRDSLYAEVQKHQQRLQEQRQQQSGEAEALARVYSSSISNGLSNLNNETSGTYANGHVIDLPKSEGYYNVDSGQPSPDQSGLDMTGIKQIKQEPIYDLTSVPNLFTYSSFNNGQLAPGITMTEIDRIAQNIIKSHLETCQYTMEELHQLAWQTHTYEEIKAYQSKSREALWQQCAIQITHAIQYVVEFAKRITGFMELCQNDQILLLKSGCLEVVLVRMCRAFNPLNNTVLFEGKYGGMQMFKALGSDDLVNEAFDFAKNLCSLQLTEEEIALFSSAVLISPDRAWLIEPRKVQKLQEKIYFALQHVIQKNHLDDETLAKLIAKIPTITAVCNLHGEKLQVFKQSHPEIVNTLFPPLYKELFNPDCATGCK
# Peroxisome proliferator-activated receptor gamma (Homo sapiens), sequence (P37231 whole entry, looked up, the tested form may be a part): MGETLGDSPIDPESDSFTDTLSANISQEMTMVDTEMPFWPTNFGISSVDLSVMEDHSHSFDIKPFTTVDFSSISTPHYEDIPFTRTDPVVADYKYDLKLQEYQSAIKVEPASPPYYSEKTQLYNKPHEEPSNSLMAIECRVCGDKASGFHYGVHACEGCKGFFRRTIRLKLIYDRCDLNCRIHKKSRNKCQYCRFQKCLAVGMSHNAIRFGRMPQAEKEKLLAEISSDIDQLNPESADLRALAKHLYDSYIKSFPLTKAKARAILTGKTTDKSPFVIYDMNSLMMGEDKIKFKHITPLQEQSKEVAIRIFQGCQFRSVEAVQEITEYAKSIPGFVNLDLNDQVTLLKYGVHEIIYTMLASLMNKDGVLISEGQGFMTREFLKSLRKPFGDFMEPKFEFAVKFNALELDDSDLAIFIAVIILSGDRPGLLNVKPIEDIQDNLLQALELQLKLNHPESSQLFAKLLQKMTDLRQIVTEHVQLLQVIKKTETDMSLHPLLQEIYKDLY
# human Retinoic Acid Receptor gamma (RARg), RARG (gene 5916), sequence (P13631 whole entry, looked up, the tested form may be a part): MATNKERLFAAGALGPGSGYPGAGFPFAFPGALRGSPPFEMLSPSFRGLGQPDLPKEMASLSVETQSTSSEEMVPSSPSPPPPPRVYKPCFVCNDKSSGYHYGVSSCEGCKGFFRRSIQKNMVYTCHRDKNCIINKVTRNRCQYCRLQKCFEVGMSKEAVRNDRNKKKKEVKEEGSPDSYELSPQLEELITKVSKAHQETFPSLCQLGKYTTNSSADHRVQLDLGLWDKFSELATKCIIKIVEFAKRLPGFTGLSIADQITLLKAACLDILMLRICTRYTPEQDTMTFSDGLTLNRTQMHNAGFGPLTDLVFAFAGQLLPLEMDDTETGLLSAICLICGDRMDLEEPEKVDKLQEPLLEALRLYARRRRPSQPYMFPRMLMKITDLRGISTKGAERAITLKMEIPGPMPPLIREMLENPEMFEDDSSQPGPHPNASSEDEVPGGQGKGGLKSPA
smiles,measurement,setting,value
O=C(O)CCC(F)(F)C(F)(F)C(F)(F)C(F)(F)C(F)(F)F,outcome,[1],inactive
same,outcome,[2],inactive
same,outcome,[3],inactive
same,outcome,[4],inactive
same,AC50,[5],82.5 µM (active)
same,outcome,[5],inactive
same,outcome,[6],inactive
same,outcome,[7],inactive
CCCCCCCCCCCCCC[n+]1ccccc1,AC50,[1],177 µM (active)
same,outcome,[2],inactive
same,outcome,[8],inactive
same,outcome,[9],inactive
same,AC50,[5],13.6 µM (active)
same,outcome,[6],inactive
same,outcome,[10],inactive
CCc1cccc(CC)c1NC(=O)C(=O)O,outcome,[1],inactive
same,outcome,[2],inactive
NC(=NCCCCCCN=C(N)/N=C(\N)Nc1ccc(Cl)cc1)/N=C(\N)Nc1ccc(Cl)cc1,outcome,[1],inactive
same,AC50,[2],24.5 µM (active)
same,outcome,[2],inactive
same,AC50,[3],10.5 µM (active)
same,AC50,[4],4.95 µM (active)
same,AC50,[5],8.54 µM (active)
same,outcome,[5],inactive
same,outcome,[6],inactive
same,outcome,[7],inactive
CC1=NN(c2ccccc2)C(=O)C1,outcome,[1],inactive
same,outcome,[2],inactive
same,outcome,[3],inactive
same,outcome,[9],inactive
same,outcome,[4],inactive
same,AC50,[5],57.1 µM (active) and 17.3 µM (active)
same,outcome,[6],inactive
same,outcome,[7],inactive
O=C1c2ccccc2C(=O)c2c(O)c(O)cc(O)c21,outcome,[1],inactive
same,outcome,[2],inactive
same,outcome,[8],inactive
same,outcome,[9],inactive
same,AC50,[5],31.9 µM (active)
same,AC50,[6],31.5 µM (active)
same,outcome,[10],inactive
same,outcome,[7],inactive
O=P(O)(O)CCC(F)(F)C(F)(F)C(F)(F)C(F)(F)C(F)(F)C(F)(F)C(F)(F)C(F)(F)F,outcome,[1],inactive
same,outcome,[2],inactive
same,outcome,[3],inactive
same,outcome,[8],inactive
same,outcome,[9],inactive
same,AC50,[4],30 µM (active) and 30.1 µM (active)
same,outcome,[5],inactive
same,outcome,[7],inactive
FC(F)(F)N1C(F)(F)C(F)(F)OC(F)(F)C1(F)F,outcome,[1],inactive
same,outcome,[2],inactive
same,outcome,[8],inactive
same,outcome,[9],inactive
same,outcome,[5],inactive
same,outcome,[7],inactive
Cc1[nH]nc2c1N=C(c1ccccc1Cl)c1cc([N+](=O)[O-])ccc1N2,outcome,[1],inactive
same,outcome,[2],inactive
same,outcome,[3],inactive
same,AC50,[4],0.547 µM (active)
same,outcome,[6],inactive
same,outcome,[7],inactive
N=C(N)c1ccc(OCCCCCOc2ccc(C(=N)N)cc2)cc1,outcome,[1],inactive
same,outcome,[2],inactive
same,outcome,[3],inactive
same,AC50,[4],5.13 µM (active)
Oc1ccc(Cc2ccccc2O)cc1,outcome,[1],inactive
same,outcome,[2],inactive
same,outcome,[3],inactive
same,AC50,[4],15.9 µM (active)
same,outcome,[4],inactive
same,outcome,[5],inactive
same,outcome,[6],inactive
OCC1CCC(CO)CC1 (configuration not stated),outcome,[1],inactive
same,outcome,[2],inactive
same,outcome,[9],inactive
same,outcome,[5],inactive
same,outcome,[10],inactive
CCCCCC(C)OC(=O)COc1ccc(Cl)c2cccnc12 (configuration not stated),outcome,[1],inactive
same,outcome,[2],inactive
same,AC50,[5],34.9 µM (active)
same,outcome,[6],inactive
same,outcome,[10],inactive
Brc1cc(Br)c(Oc2c(Br)cc(Br)c(Br)c2Br)cc1Br,outcome,[1],inactive
same,outcome,[2],inactive
same,outcome,[8],inactive
same,outcome,[5],inactive
same,outcome,[6],inactive
CC1CCC(CO)CC1 (configuration not stated),outcome,[1],inactive
same,outcome,[2],inactive
same,outcome,[8],inactive
same,outcome,[9],inactive
same,outcome,[6],inactive
same,outcome,[7],inactive
c1cc2cccc3c4cccc5cccc(c(c1)c23)c54,outcome,[1],inactive
same,outcome,[2],inactive
same,outcome,[8],inactive
same,outcome,[5],inactive
same,outcome,[6],inactive
same,outcome,[7],inactive
Oc1cccc2c(O)cccc12,outcome,[1],inactive
same,outcome,[2],inactive
same,AC50,[5],48.4 µM (active)
same,outcome,[7],inactive
CC1COCc2cc3c(cc21)C(C)(C)C(C)C3(C)C (configuration not stated),outcome,[1],inactive
same,outcome,[2],inactive
same,outcome,[8],inactive
same,AC50,[5],66.9 µM (active)
same,AC50,[6],2.14 µM (active)
same,outcome,[10],inactive
O=C(OC(=O)C(F)(F)C(F)(F)F)C(F)(F)C(F)(F)F,outcome,[1],inactive
same,outcome,[2],inactive
same,outcome,[9],inactive
same,outcome,[5],inactive
same,outcome,[10],inactive
CCC(=O)O,outcome,[1],inactive
same,outcome,[2],inactive
same,outcome,[9],inactive
same,outcome,[5],inactive
same,outcome,[6],inactive
COC(=O)C(F)(F)C(F)(F)C(F)(F)F,outcome,[1],inactive
same,outcome,[2],inactive
same,outcome,[5],inactive
Cc1ccc2ccc3ccc(C)cc3c2c1,outcome,[1],inactive
same,outcome,[2],inactive
same,outcome,[8],inactive
same,outcome,[5],inactive
same,AC50,[6],14.4 µM (active)
same,outcome,[7],inactive
FC(F)=C(F)C(F)(F)C(F)(F)C(F)(F)C(F)F,outcome,[1],inactive
same,outcome,[2],inactive
same,outcome,[5],inactive
same,outcome,[6],inactive
same,outcome,[7],inactive
O=C(O)CN(CCCN(CC(=O)O)CC(=O)O)CC(=O)O,outcome,[1],inactive
same,outcome,[2],inactive
same,outcome,[8],inactive
same,outcome,[9],inactive
same,outcome,[10],inactive
same,outcome,[7],inactive
CCC1CO1 (configuration not stated),outcome,[1],inactive
same,outcome,[2],inactive
same,outcome,[9],inactive
same,outcome,[6],inactive
same,outcome,[7],inactive
Cc1ccccc1C(OCCN(C)C)c1ccccc1 (configuration not stated),outcome,[1],inactive
same,outcome,[2],inactive
same,outcome,[6],inactive
same,outcome,[10],inactive
CCCCc1ccc2ccccc2c1S(=O)(=O)O,outcome,[1],inactive
same,outcome,[2],inactive
same,AC50,[5],45.4 µM (active)
same,outcome,[10],inactive
same,outcome,[7],inactive
CC(C)[C@@H]1CC[C@@H](C)C[C@H]1O,outcome,[1],inactive
same,outcome,[2],inactive
same,outcome,[8],inactive
same,outcome,[5],inactive
same,outcome,[6],inactive
same,outcome,[7],inactive
FC(F)(F)C(F)(F)C(F)(F)C(F)(F)I,outcome,[1],inactive
same,outcome,[2],inactive
same,outcome,[8],inactive
same,outcome,[5],inactive
same,outcome,[6],inactive
COC(=O)CC(C(C)=O)C(=O)OC (configuration not stated),outcome,[1],inactive
same,outcome,[2],inactive
same,outcome,[5],inactive
NS(=O)(=O)O,outcome,[1],inactive
same,outcome,[2],inactive
same,outcome,[5],inactive
same,outcome,[7],inactive
CCCCCCCCC1CCC(=O)O1 (configuration not stated),outcome,[1],inactive
same,outcome,[2],inactive
same,outcome,[5],inactive
same,outcome,[6],inactive
same,outcome,[7],inactive
CCCCCCOC(=O)c1ccc(O)cc1,AC50,[1],63.7 µM (active)
same,outcome,[2],inactive
same,AC50,[5],23.2 µM (active)
same,AC50,[6],25.6 µM (active)
same,outcome,[10],inactive
